This is part of a sample that, as a whole, favours compounds with a hit. Of some 83,000 tested, about 20% had one in any assay.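 Single-concentration screen, 48 h exposure, 96-well plates. Endpoint: percent growth. Below 10 = active.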 Unmarked numbers belong to inactive results. Active and inactive are the calls of the source.
System: EKVX NSCLC
Experiment: NCI-60 one-dose screen, 48 h (100 = growth as untreated, 0 = no growth, -100 = all killed)
Conditions: 10 µM unless noted
Procedure: Growth inhibition of the EKVX human Non-Small Cell Lung tumor cell line is measured as a screen for anti-cancer activity. Cells are grown in 96 well plates and exposed to the test compound for 48 hours. Compounds are tested at a single concentration, which is 10^-5 M for most compounds. The reported endpoint is percent growth (GI% or GIPRCNT), where numbers from 0 - 100% represent growth inhibition, and numbers from -100% - 0 represent cell death. For example, a value of 40 represents 60% growth inhibition. A value of 0 means no net growth occurred over the course of the experiment. A value of -40 indicates 40% of cells at the beginning of the experiment died by the end of the experiment. A value of -100 means all cells are dead at the end of the experiment.
NCI-60 Human Tumor Cell Lines Screen was performed using the standard one-dose NCI protocol, which is described in more detail at https://dtp.cancer.gov/discovery_development/nci-60/default.htm.
Compounds with GIPRCNT values below 10 were considered active. Activity score was based on GIPRCNT using the following formula: […]
Score is 0 for GIPRCNT values of 100 or above, 50 for GIPRCNT values of 0, and 100 for GIPRCNT values of -100.

**Q.** How did the growth turn out when `CC(C)c1ccc(C(=O)OCCCl)cc1` was run?
**A.** 102%

**Q.** How did the growth turn out when `COC(=O)Cc1cc(COC(C)=O)ccc1C` was run?
**A.** 119%

**Q.** How did the growth turn out when `CC(=O)N(CCCCCCN(C(C)=O)C(C)=O)C(C)=O` was run?
**A.** 106% [100 µM]

**Q.** `C=C(C)[C@@H]1CC[C@]2(CO)CC[C@]3(C)[C@H](CC[C@@H]4[C@@]5(C)CC[C@H](O)C(C)(C)[C@@H]5CC[C@]43C)[C@@H]12` was tested. Which growth did it give?
**A.** 66.4%

**Q.** How did the growth turn out when `CCCCNC(=O)c1ccc(OCC)cc1` was run?
**A.** 103%

**Q.** With `O=C(O)CSCC(=O)Nc1cc(C(F)(F)F)ccc1Cl` as the compound, how does the growth read?
**A.** 105%

**Q.** How did the growth turn out when `O=C1NC(=O)/C(=C\c2ccncc2)N1` was run?
**A.** 95.5%

**Q.** With `N#CC1(O)CCCCC1` as the compound, how does the growth read?
**A.** 101%

**Q.** For `O=C1C=C[C@H](O)[C@@]2(CO)O[C@@H]12`, which growth is on record?
**A.** 72.4%

**Q.** Which growth does the source give for `COc1ccc(-c2csc(NC(=O)Nc3nc(-c4ccc(OC)cc4)cs3)n2)cc1` here?
**A.** 72.3%

**Q.** Which growth does the source give for `Nc1cccc2cccc(O)c12` here?
**A.** 94.6%

**Q.** How did the growth turn out when `COc1ccc(C)cc1NC(=O)SC(C)C` was run?
**A.** 102% [100 µM]

**Q.** Which growth does the source give for `NNc1ncccn1` here?
**A.** 102%

**Q.** For `O=S(=O)(O)c1cccc2cccnc12`, which growth is on record?
**A.** 110%

**Q.** Which growth does the source give for `S=C=Nc1ccc2ccccc2c1` here?
**A.** 103%

**Q.** `CC(=O)NNC(=S)/N=C\C(C(=O)c1ccccc1)=C(/O)c1ccccc1` was tested. Which growth did it give?
**A.** 99.4%

**Q.** For `COc1cccc2c1Cc1ccccc1-2`, which growth is on record?
**A.** 102%

**Q.** For `Cc1ccc(O)c(N)c1`, which growth is on record?
**A.** 136%

**Q.** With `S=c1nc2[nH]c3ccccc3c2n[nH]1` as the compound, how does the growth read?
**A.** 66.4%

**Q.** `Cc1cc2c(C(C)C)c(O)c(O)c(C=Nc3ccccc3[N+](=O)[O-])c2c(O)c1-c1c(C)cc2c(C(C)C)c(O)c(O)c(C=Nc3ccccc3[N+](=O)[O-])c2c1O` was tested. Which growth did it give?
**A.** 60.7%

**Q.** Which growth does the source give for `C=CCC(OC(C)=O)c1ccc(C(C)C)cc1` (stereo not given) here?
**A.** 113%

**Q.** With `Cc1cc(C)cc(OCC(=O)O)c1` as the compound, how does the growth read?
**A.** 101%

**Q.** For `CCC(=O)Oc1c(C)cc(O)c2ccccc12`, which growth is on record?
**A.** 97%

**Q.** For `Nc1nc(Cl)cc(Cl)n1`, which growth is on record?
**A.** 103%

**Q.** How did the growth turn out when `O=c1cc(C(F)(F)F)[nH]c(=S)[nH]1` was run?
**A.** 95%

**Q.** How did the growth turn out when `C=COC(=O)CCOCC(CC)CCCC` (stereo not given) was run?
**A.** 110%

**Q.** How did the growth turn out when `Cc1ccc[n+](CCC(N)=O)c1` was run?
**A.** 90.2%

**Q.** For `C=CCc1cc(OC)c(O)c(OC)c1`, which growth is on record?
**A.** 101%

**Q.** How did the growth turn out when `CCN(Cc1ccc(Cl)c(Cl)c1)c1ccc2nc(N)nc(N)c2c1C` was run?
**A.** -56.8% (active)

**Q.** With `Cc1ccc(NCN2C(=O)c3ccccc3C2=O)c(C)n1` as the compound, how does the growth read?
**A.** 106%

**Q.** `Nc1ccn(C2OC(CO)C(O)C2F)c(=O)n1` (stereo not given) was tested. Which growth did it give?
**A.** 96.4%

**Q.** Which growth does the source give for `C=C1CC2(OC1=O)C(=O)N(C)c1ccc(I)cc12` (stereo not given) here?
**A.** -46.4% (active)

**Q.** How did the growth turn out when `Cc1ccccc1NC(=O)Oc1ccc(Cl)cc1C(=O)c1ccccc1` was run?
**A.** 96.8%

**Q.** How did the growth turn out when `COc1ccc(NNS(=O)(=O)O)cc1` was run?
**A.** 104%

**Q.** For `NC(=S)N/N=C/c1ccc(OC(=O)COc2ccc(Cl)cc2)cn1`, which growth is on record?
**A.** 93.6%

**Q.** For `Clc1ccc(C(SCc2ccccc2)SCc2ccccc2)cc1`, which growth is on record?
**A.** 89.9%

**Q.** With `CC(C)NC(=O)OCc1c(COC(=O)NC(C)C)c(-c2ccc(Cl)cc2)n2c1CCC2` as the compound, how does the growth read?
**A.** 76.6%

**Q.** For `CCOC(=O)/C(C#N)=C\c1c[nH]c2ccccc12`, which growth is on record?
**A.** 75.7%

**Q.** Which growth does the source give for `Nc1ncc([N+](=O)[O-])cn1` here?
**A.** 105%

**Q.** How did the growth turn out when `CCNc1ccc2ccccc2c1N=Nc1ccc(N=Nc2ccccc2)cc1` was run?
**A.** 98.5%

From PubChem BioAssay (NCI)
